Activity calls are given as the source filed them. Rule for the calls: active = hit-call score of the fitted dose curve at least 0.9, where 1 is the maximum; inactive = score below 0.9.
Tests used:
Conditions in all cases: mRNA level, 48 h; actives raise or lower the signal
[1] = read-out: NAD(P)H dehydrogenase [quinone] 1 (NQO1), NQO1 (gene 1728); assay: LTEA_HepaRG_NQO1: Life Technologies and Expression Analysis (LTEA) Assay for NAD(P)H dehydrogenase [quinone] 1 (NQO1) using HepaRG (AID 2283526)
In short: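 In this assay, gene expression is read by qRT-PCR after 48 h exposure of HepaRG cells to eight concentrations (max 100 uM, half-log) in 0.5% DMSO. Each chemical runs in duplicate, and activity is scored relative to vehicle.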

[2] = read-out: Nuclear factor erythroid 2-related factor 2 (Homo sapiens) (UniProt Q16236); assay: LTEA_HepaRG_NFE2L2: Life Technologies and Expression Analysis (LTEA) Assay for Nuclear factor erythroid 2-related factor 2 (NFE2L2) Transcription Factor using HepaRG (AID 2283527);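 note: TaqMan qRT-PCR transcript level normalised to ACTB GAPDH and POLR2A housekeeping genes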
In short: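 HepaRG, 48 h dosing, 8-pt half-log series from 100 uM in 0.5% DMSO, duplicates. Read-out: NFE2L2 mRNA by qRT-PCR (ACTB/GAPDH/POLR2A normalization). Bidirectional curve fit vs DMSO baseline.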

[3] = read-out: succinate dehydrogenase complex iron sulfur subunit B (SDHB), SDHB (gene 6390); assay: LTEA_HepaRG_SDHB: Life Technologies and Expression Analysis (LTEA) Assay for succinate dehydrogenase complex iron sulfur subunit B (SDHB) using HepaRG (AID 2283528)
In short: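 A human HepaRG culture in serum-free induction medium received test chemicals for 48 h over an eight-point range capped at 100 uM. SDHB expression change was quantified by qRT-PCR.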

[4] = read-out: Signal transducer and activator of transcription 3 (Homo sapiens) (UniProt P40763); assay: LTEA_HepaRG_STAT3: Life Technologies and Expression Analysis (LTEA) Assay for Signal transducer and activator of transcription (STAT3) using HepaRG (AID 2283529)
In short: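 HepaRG, 48 h exposure, 8-pt half-log series (top 100 uM), 0.5% DMSO vehicle, duplicates. Readout: STAT3 transcript by Fluidigm qRT-PCR, housekeeping-normalized; bidirectional fit vs DMSO baseline.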

[5] = read-out: solute carrier (SLCO1B1), SLCO1B1 (gene 10599); assay: LTEA_HepaRG_SLCO1B1: Life Technologies and Expression Analysis (LTEA) Assay for solute carrier (SLCO1B1) using HepaRG (AID 2283530)
In short: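 Differentiated human HepaRG cells were exposed for 48 h in serum-free induction medium to eight half-log concentrations, top 100 uM, in 0.5% DMSO. SLCO1B1 mRNA was measured by qRT-PCR, normalized to ACTB, GAPDH and POLR2A, and fitted bidirectionally against DMSO.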

[6] = read-out: sulfotransferase 2A1 (SULT2A1), SULT2A1 (gene 6822); assay: LTEA_HepaRG_SULT2A1: Life Technologies and Expression Analysis (LTEA) Assay for sulfotransferase 2A1 (SULT2A1) using HepaRG (AID 2283531)
In short: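 HepaRG human liver cells, 48 h exposure in serum-free induction medium to 8 half-log concentrations topping at 100 µM (0.5% DMSO), duplicate wells. SULT2A1 mRNA measured by TaqMan qRT-PCR, normalized to ACTB/GAPDH/POLR2A; bidirectional fit against DMSO.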

[7] = read-out: Transforming Growth Factor (TGFA), TGFA (gene 7039); assay: LTEA_HepaRG_TGFA: Life Technologies and Expression Analysis (LTEA) Assay for Transforming Growth Factor (TGFA) using HepaRG (AID 2283532)
In short: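 qRT-PCR read-out of TGFA transcript, normalized to three housekeeping genes, fitted bidirectionally against 0.5% DMSO baseline. Human HepaRG cultures received chemicals for 48 h at eight half-log concentrations, top 100 uM.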

[8] = read-out: Transforming Growth Factor (TGFB1), TGFB1 (gene 7040); assay: LTEA_HepaRG_TGFB1: Life Technologies and Expression Analysis (LTEA) Assay for Transforming Growth Factor (TGFB1) Transporter using HepaRG (AID 2283533)
In short: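 Differentiated HepaRG cells exposed 48 hr in serum-free induction medium to eight half-log concentrations up to 100 uM (0.5% DMSO), duplicate; TGFB1 mRNA by TaqMan qRT-PCR normalised to ACTB, GAPDH, POLR2A; bidirectional fit against DMSO.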

[9] = read-out: TIMP1, TIMP1 (gene 7076); assay: LTEA_HepaRG_TIMP1: Life Technologies and Expression Analysis (LTEA) Assay for TIMP1 using HepaRG (AID 2283534)
In short: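 Differentiated HepaRG cells exposed 48 h in serum-free induction medium, duplicates, eight half-log concentrations from 100 uM in 0.5% DMSO. TIMP1 mRNA by qRT-PCR normalized to ACTB, GAPDH, POLR2A; bidirectional fitting against DMSO.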

[10] = read-out: Tumor necrosis factor receptor 1 (TNFRSF1A), TNFRSF1A (gene 7132); assay: LTEA_HepaRG_TNFRSF1A: Life Technologies and Expression Analysis (LTEA) Assay for Tumor necrosis factor receptor 1 (TNFRSF1A) using HepaRG (AID 2283535)
In short: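 Differentiated HepaRG cells in serum-free induction medium, exposed 48 h in duplicate to 8 half-log concentrations up to 100 uM in 0.5% DMSO. TNFRSF1A mRNA by Fluidigm TaqMan qRT-PCR, normalized to ACTB, GAPDH, POLR2A; bidirectional fit.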

Measured: AC50

Signal transducer and activator of transcription 3 (Homo sapiens), sequence (P40763 whole entry, looked up): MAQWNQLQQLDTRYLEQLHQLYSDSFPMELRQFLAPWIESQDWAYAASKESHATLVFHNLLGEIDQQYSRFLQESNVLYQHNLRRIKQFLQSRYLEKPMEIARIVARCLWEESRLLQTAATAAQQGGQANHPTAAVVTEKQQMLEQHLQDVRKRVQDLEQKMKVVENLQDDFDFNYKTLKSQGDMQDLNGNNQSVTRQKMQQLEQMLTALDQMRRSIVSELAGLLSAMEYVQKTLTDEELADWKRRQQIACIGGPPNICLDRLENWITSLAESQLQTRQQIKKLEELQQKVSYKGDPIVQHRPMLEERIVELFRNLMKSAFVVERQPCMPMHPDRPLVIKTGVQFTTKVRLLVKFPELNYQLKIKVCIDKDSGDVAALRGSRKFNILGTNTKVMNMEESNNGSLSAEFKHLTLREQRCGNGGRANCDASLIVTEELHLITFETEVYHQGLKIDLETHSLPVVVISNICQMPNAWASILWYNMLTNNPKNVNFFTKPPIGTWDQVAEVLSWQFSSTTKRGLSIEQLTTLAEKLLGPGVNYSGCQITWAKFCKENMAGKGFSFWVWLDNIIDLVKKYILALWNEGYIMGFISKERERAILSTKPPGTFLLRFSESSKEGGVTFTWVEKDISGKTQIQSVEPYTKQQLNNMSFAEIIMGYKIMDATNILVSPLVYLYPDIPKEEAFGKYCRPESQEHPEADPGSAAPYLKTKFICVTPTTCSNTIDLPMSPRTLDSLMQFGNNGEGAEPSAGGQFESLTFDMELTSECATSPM
Nuclear factor erythroid 2-related factor 2 (Homo sapiens), sequence (Q16236 whole entry, looked up): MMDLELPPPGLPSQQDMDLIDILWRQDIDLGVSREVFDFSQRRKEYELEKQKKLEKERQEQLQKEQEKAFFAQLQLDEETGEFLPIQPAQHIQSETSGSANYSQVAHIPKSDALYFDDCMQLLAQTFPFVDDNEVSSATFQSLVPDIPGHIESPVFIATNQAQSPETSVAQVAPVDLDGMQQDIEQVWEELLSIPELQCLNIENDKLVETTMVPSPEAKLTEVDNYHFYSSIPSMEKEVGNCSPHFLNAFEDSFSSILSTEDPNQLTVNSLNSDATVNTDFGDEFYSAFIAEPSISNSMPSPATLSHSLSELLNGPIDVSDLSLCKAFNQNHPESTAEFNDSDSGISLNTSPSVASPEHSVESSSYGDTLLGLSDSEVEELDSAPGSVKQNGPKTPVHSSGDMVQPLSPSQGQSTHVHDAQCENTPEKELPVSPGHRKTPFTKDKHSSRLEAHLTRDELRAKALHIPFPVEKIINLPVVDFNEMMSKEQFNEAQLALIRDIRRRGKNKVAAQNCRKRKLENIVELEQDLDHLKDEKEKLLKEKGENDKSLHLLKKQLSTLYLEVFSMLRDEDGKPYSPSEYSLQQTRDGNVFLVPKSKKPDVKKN

CNC(=O)ON=C(SC)C(=O)N(C)C
inactive: all assays above

CCOP(=S)(OCC)Oc1cc(C)nc(C(C)C)n1
not listed: [2] | [7]
inactive: all other assays above

CCC(=O)Nc1ccc(Cl)c(Cl)c1
not listed: [2] | [7]
inactive: all other assays above

CNC(=O)Oc1cccc2c1OC(C)(C)O2
not listed: [2] | [7]
inactive: all other assays above

CCOP(=S)(Oc1cnc(C(C)(C)C)nc1)OC(C)C (stereo unspecified)
not listed: [2] | [7]
inactive: all other assays above

Cc1ccn2nc(S(=O)(=O)Nc3c(F)cccc3F)nc2n1
not listed: [2] | [7]
inactive: all other assays above

CCCCOC(=O)c1ccccc1C(=O)O
not listed: [2] | [7]
inactive: all other assays above

COP(=O)(OC)OC(Br)C(Cl)(Cl)Br (stereo unspecified)
active: [1] 21.1 µM | [6] 50 µM
not listed: [2] | [7]
inactive: all other assays above

C[N+]1(C)CCCCC1
not listed: [2]
inactive: all other assays above

CC(C1CC1)C(O)(Cn1cncn1)c1ccc(Cl)cc1 (stereo unspecified)
active: [4] 0.389 µM
not listed: [2]
inactive: all other assays above

COc1cc(OC)nc(Sc2cccc(Cl)c2C(=O)O)n1
not listed: [2]
inactive: all other assays above

CCOC(=O)CC(SP(=O)(OC)OC)C(=O)OCC (stereo unspecified)
not listed: [2] | [7]
inactive: all other assays above

CSc1nc(NC(C)C)nc(NC(C)C)n1
active: [5] 50 µM | [6] 84.9 µM
not listed: [2]
inactive: all other assays above

N#CSCSC#N
not listed: [2] | [7]
inactive: all other assays above

CCOP(=O)(OCC)Oc1cc(C)nc(C(C)C)n1
not listed: [2] | [7]
inactive: all other assays above

COP(=O)(OC)SCn1c(=O)oc2cc(Cl)cnc21
active: [10] 0.262 µM
not listed: [2]
inactive: all other assays above

CCOC(=O)COc1cc(-c2nn(C)c(OC(F)F)c2Cl)c(F)cc1Cl
not listed: [2]
inactive: all other assays above

CCCSP(=O)(OCC)SCCC
not listed: [2] | [7]
inactive: all other assays above

O=C(O)c1cc(Oc2ccc(C(F)(F)F)cc2Cl)ccc1[N+](=O)[O-]
active: [6] 50 µM
not listed: [2] | [7]
inactive: all other assays above

CCc1cccc(C)c1N(C(=O)CCl)C(C)COC (stereo unspecified)
not listed: [2] | [7]
inactive: all other assays above

CC(=NC#N)N(C)Cc1ccc(Cl)nc1
not listed: [2]
inactive: all other assays above

C=C(C)[C@H]1Cc2c(ccc3c2O[C@@H]2COc4cc(OC)c(OC)cc4[C@@H]2C3=O)O1
active: [3] 0.358 µM | [5] 12.3 µM | [6] 13.2 µM | [9] 11.1 µM | [10] 50 µM
inactive: [1] | [4] | [8]

CSc1nnc(C(C)(C)C)c(=O)n1N
not listed: [2]
inactive: all other assays above

CN(C)[C@@H]1C(=O)C(C(N)=O)=C(O)[C@@]2(O)C(=O)C3=C(O)c4c(O)cccc4[C@@](C)(O)[C@H]3[C@H](O)[C@@H]12
not listed: [2] | [7]
inactive: all other assays above

CNc1cnn(-c2cccc(C(F)(F)F)c2)c(=O)c1Cl
not listed: [2]
inactive: all other assays above

O=c1ccc(=O)[nH][nH]1
not listed: [2]
inactive: all other assays above

CCCOc1nn(C(=O)NS(=O)(=O)c2ccccc2C(=O)OC)c(=O)n1C
not listed: [2]
inactive: all other assays above

CON=C(C(=O)OC)c1ccccc1CON=C(C)c1cccc(C(F)(F)F)c1
not listed: [2]
inactive: all other assays above

C[Si](Cn1cncn1)(c1ccc(F)cc1)c1ccc(F)cc1
active: [5] 74.4 µM | [6] 73.5 µM | [8] 34.1 µM | [10] 50 µM
inactive: [1] | [3] | [4] | [9]

O=[N+]([O-])c1cc(C(F)(F)F)c(Cl)c([N+](=O)[O-])c1Nc1ncc(C(F)(F)F)cc1Cl
active: [5] 23.4 µM | [6] 50 µM | [8] 79.7 µM
not listed: [2]
inactive: all other assays above

CN(C)NC(=O)CCC(=O)O
not listed: [2] | [7]
inactive: all other assays above

Nc1nc(N)nc(NC2CC2)n1
not listed: [2] | [7]
inactive: all other assays above

CCCSP(=O)(OCC)Oc1ccc(Br)cc1Cl (stereo unspecified)
not listed: [2] | [7]
inactive: all other assays above

C#CC(C)(C)NC(=O)c1cc(Cl)cc(Cl)c1
not listed: [2] | [7]
inactive: all other assays above

CCOP(=S)(OCC)OC(Cl)C(Cl)(Cl)Cl (stereo unspecified)
not listed: [2] | [7]
inactive: all other assays above

CCOP(=O)(SC(C)CC)N1CCSC1=O (stereo unspecified)
not listed: [2] | [7]
inactive: all other assays above

CCC(=NOC/C=C/Cl)C1=C(O)CC(C2CCOCC2)CC1=O (stereo unspecified)
not listed: [2] | [7]
inactive: all other assays above

From PubChem BioAssay (EPA / NIEHS)
